Assay [1] is described as follows: HepG2 liver cancer cell viability effects, profiling panel, resazurin fluorescence, 24 h, PK04 Diversity Set (AID 1172). The following applies: higher = more signal.
Assay [2] can be described thus: basal S. cerevisiae growth modulation, no modifier, primary screen, OD600, strain BY4716, 24 h, basal condition (AID 1173). The following applies: OD600, 24 h, higher = more signal, called active from +8 up or from −8 down.
Assay [3] is described as follows: MM1S myeloma cell viability, profiling panel, resazurin fluorescence, basal, 24 h, PK04 Diversity Set (AID 1174).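 Note: MM1S multiple myeloma cell line.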 The following applies: higher = more signal, called active from +8 up or from −8 down.
For assay [4], the target named is Dihydroorotate dehydrogenase (quinone), mitochondrial (Plasmodium falciparum (isolate 3D7)) (UniProt Q08210). Put plainly: PfDHODH enzyme inhibitors, primary screen, biochemical, C-terminal His tag, absorbance 600 nm (AID 1175).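 Note: recombinant parasite enzyme with a five histidine tag at its C terminus.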 The following applies: DCIP absorbance 600 nm, higher = more signal, called active from +8 up or from −8 down.
Assay [5] can be described thus: P. aeruginosa biofilm formation inhibitors, primary screen, strain PAO1, LB-PBS medium, absorbance 600 nm (AID 1176). The following applies: P. aeruginosa PAO1 growth/biofilm, A600, 12 h; higher = more signal.
The nature of assay [6]: S. cerevisiae RM11-1a growth modifiers, primary screen, strain RM11-1a, OD600, basal, 24 h (AID 1177).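 Note: cultures grown under basal conditions with no added stressor.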 The following applies: OD600, 24 h, higher = more signal, called active from +8 up or from −8 down.
A short description of assay [7]: E. coli acrAB mutant growth effects, primary screen, E. coli filamentation inducers, strain DRC39, OD650, 24 h (AID 1178).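 Note: growth measured as culture turbidity by optical density at 650 nm.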 The following applies: higher = more signal, called active from +8 up or from −8 down.
A short description of assay [8]: E. coli acrAB mutant growth effects, primary screen, E. coli filamentation inducers, strain DRC39, OD650, 48 h (AID 1179).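 Note: screen aims at cell division blockers that make cells filament.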 The following applies: E. coli DRC39 delta-acrAB growth, higher = more signal, called active from +8 up or from −8 down.
Assay [9] in a line: RPMI8226 myeloma cell viability, profiling panel, resazurin fluorescence, basal, 24 h, PK04 Diversity Set (AID 1180).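 Note: RPMI8826 multiple myeloma cell line at 5000 cells per well.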 The following applies: higher = more signal.
Assay [10] addresses E3 ubiquitin-protein ligase XIAP (Homo sapiens) (UniProt P98170). Description: XIAP binders, primary screen, biophysical, small-molecule microarray, fluorescence 635 nm (AID 1181).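 Note: score merges 667 nm emission and signal to noise over triplicate slides.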 The following applies: small-molecule microarray binding, higher = more signal.
Assay [11] concerns XIP peptide (Xip251-270) binding. Description: small-molecule binders of XIP peptide, primary screen, biochemical, small-molecule microarray, fluorescence 635/667 nm, 0.1 µg/mL protein (AID 1182). The following applies: fluorescent protein binding, 635 nm, higher = more signal, called active from +8 up or from −8 down.
In a further assay the test system is XIP peptide (Xip251-270). Put plainly: small-molecule binders of XIP peptide, primary screen, biochemical, small-molecule microarray, fluorescence 635/667 nm, 0.5 µg/mL protein (AID 1183). The following applies: small-molecule microarray binding, fluorescence 635 nm; higher = more signal.
Assay [12] is described as follows: Plasmodium falciparum growth inhibition, primary screen, strain 3D7, DAPI fluorescence, 100 nL (AID 1184).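 Note: parasites grown inside human red blood cells in medium with human serum.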 The following applies: P. falciparum 3D7 growth, 3 d, higher = more signal.
The target in assay [13] is Homeobox protein Hox-A13 (Mus musculus) (UniProt Q62424). Description: inhibitors of HoxA13-DNA binding, primary screen, biochemical, fluorescence polarization, labeled oligonucleotide (AID 1185). The following applies: 15 min, higher = more signal, called active from +8 up or from −8 down.
Assay [14] in a line: inhibitors of hydroxyurea-induced Chk1 phosphorylation, primary screen, imaging, HeLa, phospho-Chk1 antibody, percent positive cells (AID 1186). The following applies: hydroxyurea-induced phospho-Chk1 immunofluorescence imaging, higher = more signal.
Assay [15] in a line: inhibitors of hydroxyurea-induced Chk1 phosphorylation, primary screen, imaging, HeLa, phospho-Chk1 nuclear intensity (AID 1187). The following applies: hydroxyurea-induced phospho-Chk1 immunofluorescence imaging, higher = more signal.

Active and inactive are the calls of the source. Unless noted, the rule behind the calls is not given here.

Homeobox protein Hox-A13 (Mus musculus), sequence (Q62424 whole entry, looked up): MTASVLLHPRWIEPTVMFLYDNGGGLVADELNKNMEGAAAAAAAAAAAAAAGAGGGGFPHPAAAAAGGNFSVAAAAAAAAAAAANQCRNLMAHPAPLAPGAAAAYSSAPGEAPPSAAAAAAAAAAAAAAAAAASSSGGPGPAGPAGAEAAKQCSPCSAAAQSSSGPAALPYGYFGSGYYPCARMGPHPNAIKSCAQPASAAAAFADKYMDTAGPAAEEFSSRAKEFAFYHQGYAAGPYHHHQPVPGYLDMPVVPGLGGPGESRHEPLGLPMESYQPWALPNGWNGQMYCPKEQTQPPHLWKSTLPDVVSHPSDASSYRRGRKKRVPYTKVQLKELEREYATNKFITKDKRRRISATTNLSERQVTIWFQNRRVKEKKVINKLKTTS
Dihydroorotate dehydrogenase (quinone), mitochondrial (Plasmodium falciparum (isolate 3D7)), sequence (Q08210 whole entry, looked up): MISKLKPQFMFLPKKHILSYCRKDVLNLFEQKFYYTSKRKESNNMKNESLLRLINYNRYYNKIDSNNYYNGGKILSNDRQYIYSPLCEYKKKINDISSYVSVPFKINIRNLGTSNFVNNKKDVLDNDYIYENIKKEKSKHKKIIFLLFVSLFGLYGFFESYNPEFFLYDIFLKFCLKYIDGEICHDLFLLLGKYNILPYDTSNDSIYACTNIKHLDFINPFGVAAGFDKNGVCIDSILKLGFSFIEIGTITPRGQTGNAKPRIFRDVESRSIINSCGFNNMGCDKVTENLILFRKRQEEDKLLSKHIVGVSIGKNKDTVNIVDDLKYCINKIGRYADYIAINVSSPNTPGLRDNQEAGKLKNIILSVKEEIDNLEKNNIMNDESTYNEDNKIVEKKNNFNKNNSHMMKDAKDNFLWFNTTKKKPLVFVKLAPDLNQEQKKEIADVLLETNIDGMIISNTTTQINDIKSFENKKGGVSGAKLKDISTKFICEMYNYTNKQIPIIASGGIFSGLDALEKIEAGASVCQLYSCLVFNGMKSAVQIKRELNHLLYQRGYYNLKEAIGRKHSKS
E3 ubiquitin-protein ligase XIAP (Homo sapiens), sequence (P98170 whole entry, looked up): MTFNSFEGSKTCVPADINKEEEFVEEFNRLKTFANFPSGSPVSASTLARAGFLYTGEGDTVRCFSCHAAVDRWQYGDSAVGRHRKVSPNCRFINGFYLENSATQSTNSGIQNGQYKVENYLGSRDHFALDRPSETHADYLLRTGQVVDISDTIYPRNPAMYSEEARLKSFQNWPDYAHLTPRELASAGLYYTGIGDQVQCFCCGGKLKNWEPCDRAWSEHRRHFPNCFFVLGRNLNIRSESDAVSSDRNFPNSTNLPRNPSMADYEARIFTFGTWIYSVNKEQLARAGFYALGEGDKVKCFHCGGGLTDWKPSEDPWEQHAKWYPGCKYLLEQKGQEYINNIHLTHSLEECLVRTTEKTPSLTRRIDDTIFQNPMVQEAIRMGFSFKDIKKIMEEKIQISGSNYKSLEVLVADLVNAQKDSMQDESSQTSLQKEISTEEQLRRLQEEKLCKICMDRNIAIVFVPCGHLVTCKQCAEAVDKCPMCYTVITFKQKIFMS

Consider `O=C1OCCC=C[C@H]2OC34C=CCN(c5ccc6ccccc6c5)C(=O)[C@H]3N(CCO)C(=O)[C@@H]4C12` (stereo partly drawn), for which the z-score in assay [1] was 0.523; in assay [2], -0.783 (inactive); in assay [3], -1.23 (inactive); in [5], 0.345 (inactive); in assay [6], 0.0789 (inactive); in assay [7] it was -1.26 (inactive). Besides, the z-score was -1.42 (inactive) in assay [8]; -0.796 in assay [9]; -0.022 in assay [12]; -5.62 (inactive) in assay [13]; 0.8 (inactive) in [14]; 0.163 (inactive) in [15]. Also, the composite z-score in [4] was -3.6 (inactive); in [10] it was -0.248; in assay [11], 0.263 (inactive); in the assay on XIP peptide (Xip251-270) it was 0.569.

Consider `CC1CC/C=C\[C@H]2OC34C=CCN(CCN5CCOCC5)C(=O)[C@H]3N(CCCO)C(=O)[C@@H]4C2C(=O)O1` (stereo partly drawn), for which the z-score in [1] was -0.505; in assay [2] it was 0.356 (inactive); in assay [3] it was -0.431 (inactive); in assay [5], 0.233 (inactive); in assay [6], 0.296 (inactive); in [7], -0.47 (inactive). For the same compound, the z-score in [8] is -0.496 (inactive); in assay [9], -0.479; in assay [12] it was -0.246; in assay [13], -6.46 (inactive); in assay [14], 0.58 (inactive); in assay [15] it was 0.667 (inactive). The composite z-score in [4] was 0.199 (inactive); in [10] it was 0.158; in [11], 0.537 (inactive); with XIP peptide (Xip251-270), -0.868.

Turning to `CC1CC/C=C\[C@H]2OC34C=CCN(c5ccc6ccccc6c5)C(=O)[C@H]3N(C(C)CO)C(=O)[C@@H]4C2C(=O)O1` (stereo partly drawn), the z-score in [1] is -0.0727; in [2] it was -0.36 (inactive); in assay [3], -0.304 (inactive); in assay [5], -0.236 (inactive); in assay [6] it was 0.853 (inactive); in assay [7], 0.0825 (inactive). Also, the z-score is 0.509 (inactive) in [8]; 0.762 in assay [9]; -0.338 in [12]; -4.97 (inactive) in assay [13]; 0.0352 (inactive) in [14]; -0.228 (inactive) in assay [15]. For the same compound, the composite z-score in [4] was 0.631 (inactive); in assay [10], -0.208; in assay [11], -0.0371 (inactive); with XIP peptide (Xip251-270) it was -0.691.

On to `O=C1C[C@@](C(=O)NC2CC2)(c2ccc([N+](=O)[O-])cc2)[C@@H](c2ccc(CO)cc2)N1C1CCCCC1`, for which the z-score is 0.363 in [1]; -1.44 (inactive) in assay [2]; 1.23 (inactive) in assay [3]; 1.46 (inactive) in [5]; -2.37 (inactive) in assay [6]; 0.0991 (inactive) in assay [7]. In addition, the z-score is -0.0005 (inactive) in assay [8]; 1.48 in assay [9]; -1.39 in assay [12]; -3.19 (inactive) in assay [13]; -0.544 (inactive) in [14]; -0.979 (inactive) in assay [15]. Further, the composite z-score is -6.96 (inactive) in [4], -0.0574 in [10], 1.19 (inactive) in [11] and 0.662 in the assay with XIP peptide (Xip251-270).

Consider `C=CCNC(=O)[C@@H]1[C@H]2C(=O)O[C@H](c3ccccc3)[C@H](c3ccccc3)N2[C@H](c2ccc(OCCO)cc2)[C@@]12C(=O)Nc1ccc(C#CC3(O)CCCCCC3)cc12`, for which the z-score in assay [1] was -1.01; in assay [2], 0.933 (inactive); in [3] it was -2.37 (inactive); in [5], 2.09 (inactive); in [6], 1.16 (inactive); in assay [7], -0.347 (inactive). Besides, the z-score is -0.797 (inactive) in assay [8]; -2 in assay [9]; -1.73 in assay [12]; -1.92 (inactive) in [13]; -0.0427 (inactive) in [14]; -0.271 (inactive) in [15]. For the same compound, the composite z-score was 0.315 (inactive) in [4], -0.0095 in [10], 1.02 (inactive) in [11] and 0.774 in the assay on XIP peptide (Xip251-270).

On to `COCCOC(=O)N1C(=O)[C@@]2(c3cc(C#CCC(C(=O)OC)C(=O)OC)ccc31)[C@H](C(=O)Nc1nc3ccccc3s1)[C@H]1C(=O)O[C@H](c3ccccc3)[C@H](c3ccccc3)N1[C@@H]2c1ccc(O)cc1`, for which the z-score in [1] was -0.218; in assay [2] it was 0.945 (inactive); in assay [3], -0.0585 (inactive); in assay [5], 0.678 (inactive); in assay [6], 0.404 (inactive); in assay [7], 0.378 (inactive). The z-score was -0.186 (inactive) in [8]; -0.577 in [9]; -1.52 in assay [12]; -1.93 (inactive) in assay [13]; 0.119 (inactive) in assay [14]; 0.359 (inactive) in [15]. Also, the composite z-score was 0.863 (inactive) in assay [4], 0.286 in assay [10], 0.224 (inactive) in assay [11] and 0.599 in the assay on XIP peptide (Xip251-270).

With `CC(C)(C)OC(=O)CC[C@@]1(C(=O)NCCN2CCOCC2)N=C(c2ccc(OCCCO)cc2)O[C@@H]1c1ccccc1CN=[N+]=[N-]`, the z-score in assay [1] was 0.535; in assay [2] it was -0.51 (inactive); in assay [3], -0.743 (inactive); in [5] it was -0.0988 (inactive); in [6], -0.922 (inactive); in assay [7], -0.407 (inactive). Moreover, the z-score is -0.721 (inactive) in assay [8]; -0.28 in assay [9]; -0.41 in assay [12]; -4.93 (inactive) in assay [13]; -0.0412 (inactive) in [14]; -0.301 (inactive) in assay [15]. Moreover, the composite z-score in [4] is -0.918 (inactive); in [10] it was -0.0559; in assay [11], 0.158 (inactive); with XIP peptide (Xip251-270) it was 0.729.

In the case of `O=C1C2C=CC(C(O)c3cccs3)N(Nc3ccc([N+](=O)[O-])cc3)C2C(=O)N1c1ccccc1` (stereo not drawn), the z-score is 0.626 in assay [1]; 0.348 (inactive) in assay [2]; -0.125 (inactive) in assay [3]; 0.89 (inactive) in assay [5]; -0.0522 (inactive) in assay [6]; -0.958 (inactive) in assay [7]. Moreover, the z-score is -0.0047 (inactive) in [8]; -0.182 in [9]; -0.965 in assay [12]; -4.16 (inactive) in assay [13]; -0.479 (inactive) in [14]; -0.779 (inactive) in [15]. Moreover, the composite z-score in assay [4] is -1.63 (inactive); in assay [10], -0.177; in assay [11] it was 0.396 (inactive); with XIP peptide (Xip251-270), -0.0032.

These data come from PubChem BioAssay.
